The source of these data is PubChem BioAssay.

The nature of experiment [1]: polyglutamine-triggered caspase-3 activation inhibitors, cell-based (AID 1583). Particulars: polyglutamine-induced caspase-3 activation, cell assay; stronger effect = higher value;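 tested at 10 µM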.
Experiment [2] in a line: suppressors of polyQ aggregation in yeast, 75Q-TubU reporter (AID 1593). The conditions noted are these: Yeast 75Q polyglutamine aggregation reporter.
The nature of experiment [3]: rescue of polyQ-huntingtin neuronal dysfunction in worms, whole organism, C. elegans mechanosensory neurons, N-terminal huntingtin (AID 1599). Particulars: touch response, stronger effect = higher value.
Experiment [4] is described as follows: inhibitors of mitochondrial cytochrome c release, biochemical, purified mitochondria (AID 1603).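 Note: mouse liver mitochondria challenged with calcium chloride; signal normalized to the plate average as 100%.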 Particulars: stronger effect = lower value.
Experiment [5] is described as follows: inhibitors of polyQ protein aggregation (AID 1604). Particulars: polyglutamine-induced protein aggregation inhibition assay; stronger effect = higher value; tested at 2.5 µM.
Experiment [6] is described as follows: enhancers of glutamate uptake in motor neurons, MN-1 cell line (AID 1612).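 Note: tested at 1 µM final; 0% = mean of DMSO vehicle wells on each plate; positive means more glutamate uptake than control and negative means less.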 Particulars: MN-1 motor neuron cells, stronger effect = higher value.
Experiment [7] in a line: reducers of polyQ inclusions in PC12 cells, cell-based, NGF-treated PC12, GFPQ80 (AID 1614).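 Note: lower means fewer inclusions and 0 means no inclusions at all.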 Particulars: PC12 NGF-treated GFP-polyQ80 inclusion reduction.
Experiment [8] can be described thus: suppressors of polyglutamine aggregation in yeast, 75Q-TubH (AID 1616). Particulars: S. cerevisiae 75Q-TubH polyglutamine aggregation suppression; stronger effect = higher value.
For experiment [9], the target named is Mitogen-activated protein kinase 7 (Homo sapiens) (UniProt Q13164). Description: ERK5 transactivation activators in reporter cells, primary screen, cell-based, HTS (AID 1508626).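 Note: luciferase driven by Gal4-ERK5 fusion binding five Gal4 sites before minimal TATA.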 Particulars: HeLa Gal4-ERK5 transactivation, 18 h, at 5 µM, stronger effect = higher value.
Mitogen-activated protein kinase 7 (Homo sapiens), sequence (Q13164 whole entry, looked up, the tested form may be a part): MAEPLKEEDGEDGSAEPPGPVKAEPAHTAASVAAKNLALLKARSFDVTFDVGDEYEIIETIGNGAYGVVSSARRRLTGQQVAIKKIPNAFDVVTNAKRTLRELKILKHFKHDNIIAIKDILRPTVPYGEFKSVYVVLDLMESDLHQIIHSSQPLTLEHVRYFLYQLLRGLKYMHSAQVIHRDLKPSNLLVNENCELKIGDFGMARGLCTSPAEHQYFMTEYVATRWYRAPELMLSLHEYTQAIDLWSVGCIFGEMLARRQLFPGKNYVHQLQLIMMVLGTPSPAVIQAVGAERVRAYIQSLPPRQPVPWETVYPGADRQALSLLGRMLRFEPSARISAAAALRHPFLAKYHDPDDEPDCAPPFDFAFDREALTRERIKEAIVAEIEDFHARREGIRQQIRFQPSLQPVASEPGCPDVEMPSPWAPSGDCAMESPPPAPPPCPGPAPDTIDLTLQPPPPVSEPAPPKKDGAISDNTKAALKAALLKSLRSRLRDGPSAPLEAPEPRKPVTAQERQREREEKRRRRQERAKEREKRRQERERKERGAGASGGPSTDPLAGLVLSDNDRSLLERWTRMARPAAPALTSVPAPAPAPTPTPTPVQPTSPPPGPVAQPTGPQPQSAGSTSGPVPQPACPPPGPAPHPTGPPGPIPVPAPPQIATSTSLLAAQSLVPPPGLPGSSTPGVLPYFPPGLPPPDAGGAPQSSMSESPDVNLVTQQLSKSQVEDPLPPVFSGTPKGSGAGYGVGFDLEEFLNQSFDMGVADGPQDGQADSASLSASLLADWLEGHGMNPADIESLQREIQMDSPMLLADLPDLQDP
Experiment [10] is described as follows: protection against mutant huntingtin cytotoxicity, PC12 cells, LDH release (AID 1610). The conditions noted are these: PC12 mutant huntingtin toxicity, final LDH at 4 uM, stronger effect = lower value. Background: Release of lactate dehydrogenase indicates damage to the cell membrane.
The nature of experiment [11]: liver-stage malaria parasite growth inhibition, primary screen, cell-based, HepG2, luciferase luminescence, HepG2 viability (AID 624349; in the data active = parasite load remaining mostly below about 12%, no sharp cut-off; inactive = mostly above about 10%;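 note: 100% = mean of DMSO negative control wells on the same plate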). The conditions noted are these: P. berghei liver stage in HepG2, luciferase luminescence, concentration not given here; parasite load remaining: stronger effect = lower value; viability: measured here: HepG2 viability without parasites.
Experiment [12] can be described thus: inhibitors of polyQ aggregate elongation, biochemical, solid-phase synthetic aggregates, QA3 (AID 1585; call rule not given here). The conditions noted are these: biotin-polyQ incorporation; EC50: measured here: elongation inhibition potency; inhibition: at 100 µM, stronger effect = higher value.

SMILES strings stand for the structures. Records with an inconclusive call do not appear. For some of these results: Potency and affinity values are given separately. Activity calls are given as the source filed them.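 Rule for the calls, unless noted: active = luciferase signal above three times the same-plate solvent-only control wells; inactive = the rest.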

On to `CCC[C@@H]1C[C@@H](C(=O)NC(C(C)Cl)C2O[C@H](SC)[C@H](O)[C@@H](O)[C@H]2O)N(C)C1` (some centres not stated), for which the inhibition in experiment [1] came to 0.38%. The same compound returned a score in experiment [2] of 1.1. The compound also gave a rescue above control in [3] of -7.48. The cytochrome c release ratio in experiment [4] was found to be 1.11. For the same compound, the inhibition of aggregation in experiment [5] was 60.6%. Besides, the glutamate uptake change in [6] was -13%. Also, the inclusion score in [7] was found to be 2. Moreover, in experiment [8], the aggregation suppression score worked out at 1.42.
Consider `COc1ccc(/C=C/C(=O)c2ccc(O)cc2O)cc1OC`, for which, in [9], the luciferase signal is 60 AU (inactive).
Still for that read-out and setting: the same measure for `Oc1ccc2c(c1)OC[C@]1(O)Cc3cc(O)c(O)cc3[C@H]21`: 28 AU (inactive).
Regarding `C=C1C(=O)OC2C1CCC1(C)CCC=C(C)C21` (configuration not stated), the inhibition in [1] was found to be 56%. This compound also yielded a score in experiment [2] of 0.7. The compound also returned a rescue above control in experiment [3] of 5.32. Also, the cytochrome c release ratio in experiment [4] was found to be 0.81. In addition, the inhibition of aggregation in experiment [5] was -33.3%. Also, the normalised LDH release in experiment [10] amounted to 0.89. For the same compound, the glutamate uptake change in experiment [6] was 0.76%. The same compound yielded an aggregation suppression score in experiment [8] of 0.322.
As to `COC(=O)C[C@H]1C(C)(C)C(=O)[C@@H]2CC3=C(CC[C@]4(C)C3=CC(=O)O[C@H]4c3ccoc3)[C@@]1(C)C2=O`, in experiment [9], the luciferase signal is 24 AU (inactive).
On to `C=C[C@](C)(O)CCC=C(C)C`, for which the luciferase signal in experiment [9] is 36 AU (inactive).
On the same count and under the same terms, the figure for `O=C(O)/C=C/c1ccccc1` is 52 AU (inactive).
Still for that read-out and setting: the same measure for `COC(=O)CC[C@@H](C)[C@H]1CC[C@H]2[C@@H]3CC[C@@H]4C[C@H](O)CC[C@]4(C)[C@H]3C[C@H](O)[C@]12C`: 108 AU (inactive); for `OC[C@H]1O[C@H]([S-])[C@H](O)[C@@H](O)[C@@H]1O.[Au+]`: 68 AU (inactive).
The same measure, in the same setting: the same measure for `CC(C)=CCC/C(C)=C/CC/C(C)=C/CC/C(C)=C/CO`: 0 AU (inactive).
Consider `CC(=O)N[C@@H](Cc1c[nH]c2ccccc12)C(N)=O`, for which the inhibition in experiment [1] turned out to be 11.7%. The same compound yielded a score in [2] of 1.31. The rescue above control in experiment [3] was found to be 23.8. Moreover, the cytochrome c release ratio in experiment [4] worked out at 0.46. The inhibition of aggregation in experiment [5] was 60.3%. In addition, the glutamate uptake change in [6] is -9.38%. In experiment [8], this compound came in with an aggregation suppression score of 1.53. In addition, in experiment [11], the parasite load remaining is 142% (inactive) and the viability stood at 71.9%. The luciferase signal in experiment [9] is 80 AU (inactive).
For the compound `C[C@@]12CCc3occc3[C@H]1CC[C@@]13C[C@@H](CC[C@H]12)[C@@](O)(CO)C3`, the luciferase signal in [9] is 40 AU (inactive).
Same read-out and setting: the figure for `C/C=C(/C)C(=O)O[C@H]1[C@H](OC(C)=O)[C@]2(CO)[C@H](O)C[C@]3(C)C(=CC[C@@H]4[C@@]5(C)CC[C@H](O[C@@H]6O[C@H](C(=O)O)[C@@H](O[C@@H]7O[C@H](CO)[C@@H](O)[C@H](O)[C@H]7O)[C@H](O)[C@H]6O[C@@H]6O[C@H](CO)[C@@H](O)[C@H](O)[C@H]6O)[C@](C)(CO)[C@@H]5CC[C@]43C)[C@@H]2CC1(C)C` is 276 AU (inactive).
Turning to `CC(CNC(=O)c1ccccc1)C(=O)OCC(=O)[C@@]12OC(C)(C)O[C@@H]1CC1C3CCC4=CC(=O)C=C[C@]4(C)[C@@]3(F)[C@@H](O)C[C@@]12C` (some centres not stated), the inhibition in experiment [1] is -1.62%. The score in experiment [2] amounted to 1.01. The rescue above control in [3] came out at 13.9. For the same compound, the cytochrome c release ratio in experiment [4] was determined as 0.92. In experiment [5], the inhibition of aggregation was determined as 100%. In addition, the glutamate uptake change in experiment [6] amounted to 4.01%. Moreover, the inclusion score in experiment [7] was 2.5. In addition, the aggregation suppression score in [8] was found to be 1.21.
With `C=C1C(=O)C23C(O)C1CCC2C12COC3(O)C(O)C1C(C)(C)CCC2O` (configuration not stated), the luciferase signal in experiment [9] is 108 AU (inactive).
`CN[C@@H]1[C@H](O)[C@H](NC)[C@H]2O[C@@]3(O)C(=O)C[C@@H](C)O[C@H]3OC2[C@H]1O` (some centres not stated): in experiment [1], the inhibition turned out to be 1.15%. This compound gave a score in experiment [2] of 1.13. The compound further came in with a rescue above control in experiment [3] of -5.98. Also, in experiment [4], the cytochrome c release ratio was 0.86. Moreover, in experiment [5], the inhibition of aggregation was 42.9%. Further, in experiment [6], the glutamate uptake change amounted to 4.38%. The inclusion score in experiment [7] came to 2. This compound also had an aggregation suppression score in [8] of 1.36.
On to `OCc1cc2c(cn1)[nH]c1ccccc12`, for which the inhibition in experiment [1] was 15.8%. The compound also registered a score in experiment [2] of 0.82. For the same compound, the rescue above control in [3] came out at 10.8. The cytochrome c release ratio in experiment [4] worked out at 0.58. The inhibition of aggregation in experiment [5] is -1.27%. For the same compound, the glutamate uptake change in experiment [6] was 17.8%. The compound also showed an inclusion score in [7] of 2. Besides, the aggregation suppression score in experiment [8] worked out at 1.28.
Consider `CC(C)CCC[C@@H](C)[C@H]1CC[C@H]2[C@@H]3CC=C4CC(=O)CC[C@]4(C)[C@H]3CC[C@]12C`, for which, in experiment [9], the luciferase signal was 20 AU (inactive).
Same read-out and setting: the same measure for `CO/N=C(/C(=O)NC1C(=O)N2C(C(=O)O)=C(CSc3nc(=O)c(=O)[nH]n3C)CS[C@H]12)c1csc(N)n1` (some centres not stated): 52 AU (inactive).
As to `O=c1c(O)cc2c(O)oc3c(=O)c(O)cc4c3c2c1CC=4O`, the inhibition in [1] was -1.16%. In experiment [12], the EC50 came out at 44 µM and the inhibition was 82% (active). For the same compound, the score in [2] is -1.91. The compound also yielded a rescue above control in experiment [3] of -6.17. Moreover, the cytochrome c release ratio in experiment [4] is 1.61. For the same compound, in experiment [5], the inhibition of aggregation came out at 25.2%. In addition, the glutamate uptake change in experiment [6] is -0.57%. The compound also came in with an inclusion score in [7] of 2. Also, the aggregation suppression score in experiment [8] worked out at 0.786.
Consider `CCN(CCCc1ccccc1)CCCc1ccccc1` (tested in a mixture with another compound), for which the inhibition in experiment [1] is 13.3%. Besides, the score in experiment [2] is 1.17. In addition, the rescue above control in experiment [3] is -6.75. Also, the cytochrome c release ratio in experiment [4] stood at 0.86. Further, the inhibition of aggregation in [5] was 31.7%. In [6], the glutamate uptake change amounted to 20.1%. In [7], this compound showed an inclusion score of 2. The same compound returned an aggregation suppression score in experiment [8] of 1.65.
In the case of `COc1cc(-c2cc(=O)c3c(O)c(OC)c(OC)c(OC)c3o2)cc(OC)c1OC`, in experiment [9], the luciferase signal is 40 AU (inactive).
`COc1cccc(C(=O)c2ccccc2O)c1O`: the inhibition in experiment [1] is -4.26%. The compound also gave a score in experiment [2] of 0.2. Besides, the rescue above control in experiment [3] stood at 0. Also, in experiment [4], the cytochrome c release ratio is 1.59. Also, the inhibition of aggregation in [5] came out at 85.8%. The glutamate uptake change in experiment [6] was -9.84%. The compound further had an aggregation suppression score in [8] of 0.104.
As for `CO/N=C(\C(=O)NC1C(=O)N2C(C(=O)O)=C(CSc3nc(=O)c(O)nn3C)CS[C@H]12)c1csc(N)n1` (some centres not stated), the inhibition in experiment [1] was 3.84%. This compound yielded a score in [2] of 1.38. In experiment [3], this compound registered a rescue above control of -0.56. The cytochrome c release ratio in experiment [4] was determined as 1.14. The inhibition of aggregation in experiment [5] stood at 62.1%. In [6], the glutamate uptake change worked out at 15.4%. The same compound showed an inclusion score in [7] of 2. In [8], this compound registered an aggregation suppression score of 1.05.

One may read the inhibition as the drop in the measured response relative to a control, in per cent. A word on the viability: it is the share of living cells, or the viability signal relative to a control. A word on the EC50: it is the concentration at which the effect is half-maximal.
